High-throughput results deposited in PubChem by National Center for Advancing Translational Sciences (NCATS).
An excerpt weighted towards active compounds, which were near 12% of everything screened.
G9a inh = G9a (human) methyltransferase inhibition. G9a H3K9 monomethylation, AlphaScreen, 2 h. Potency, µM (top dose mostly 102 µM), inactives show at the top dose activity, negative = inhibition, most hits filed as inhibitors. 350,000 compounds, 8.8% hits; further: on the % scale 0 is the no-effect control and ±100 the full control effect; nearly all actives have a fitted effect of over 75% in size
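G9a (20 nM) preincubated 15 min RT with compounds, then 500 nM biotinylated H3K9 peptide and 20 uM SAM added; 2 h RT reaction. Monomethyl-H3K9 product detected by AlphaScreen with anti-H3K9me1 antibody, streptavidin donor and anti-rabbit IgG acceptor beads.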
BAZ2B block = inhibitors of human BAZ2B bromodomain | Q9UIF8 | AlphaScreen BAZ2B-H3K14Ac peptide displacement | Potency, µM (highest dose often 114 µM), for inactives: at the highest dose activity change, negative = inhibition, actives largely listed as inhibitors | 360,000 compounds, 4.4% hits; further: on the % scale 0 is the no-effect control and ±100 the full control effect; nearly all actives have a fitted effect of over 60% in size
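Multi-concentration screen (max 110 uM) measuring displacement of acetylated histone H3 peptide from BAZ2B by AlphaScreen, using 50 nM protein, 50 nM peptide and 10 ug/mL streptavidin donor plus Ni-chelate acceptor beads.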
TDP1 inh = inhibitors of human tyrosyl-DNA phosphodiesterase TDP1. AID 485290. Potency, µM (highest dose often 130 µM), for inactives: top-dose activity change, negative = inhibition, most hits filed as inhibitors. 350,000 compounds, 0.28% hits. Q9NUW8. recombinant TDP1, AlphaScreen DNA substrate cleavage; further: on the % scale 0 is the no-effect control and ±100 the full control effect; nearly all actives have a fitted effect of over 40% in size
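Recombinant human Tdp1 (E. coli-expressed, 1 nM final) preincubated with compounds 15 min at room temperature, then 5'-biotin/3'-phosphotyrosine-FITC DNA substrate (15 nM final) added for 5 min. AlphaScreen beads (10 ug/ml final) added 10 min; cleavage lowers signal.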
JMJD2A Tudor = JMJD2A Tudor domain (human) inhibition. AID 504339. 390,000 compounds, 4.4% hits. AlphaScreen JMJD2A-Tudor / H3K4me3 peptide binding. Potency, µM (doses to about 114 µM), inactives show top-dose activity change, negative = inhibition, actives largely listed as inhibitors; further: on the % scale 0 is the no-effect control and ±100 the full control effect; nearly all actives have a fitted effect of over 50% in size
Sfp inh = Sfp phosphopantetheinyl transferase inhibition | Biochemical Sfp PPTase activity, qHTS | Q9F4F7 | 310,000 compounds, 3.5% hits | AID 1490 | Potency, µM, for inactives: largest response in the series, negative = inhibition, most hits filed as inhibitors;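 further: the enzyme is Sfp with the accession as filed and its product quenches rhodamine fluorescence; 0% = enzyme reaction without inhibitor and -100% = no enzyme wells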
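Step 1, compound plus 15 nM Sfp-PPTase, 15 min, room temperature. Step 2, add rhodamine-CoA (5 uM) and BHQ-2-YbbR (12.5 uM). Step 3, read 525/598 nm fluorescence at 0 and 30 min.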
HP1b chromo inh = HP1-beta chromodomain-methylated histone interaction inhibition. P83916. AlphaScreen HP1-beta / biotin-H3K9me3 peptide binding. Potency, µM (top dose mostly 114 µM), for the others: at the highest dose activity change, negative = inhibition, actives largely listed as inhibitors. 390,000 compounds, 0.56% hits. AID 540317; further: nearly all actives have a fitted effect of over 70% in size
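HP1-beta protein (50 nM final) preincubated 30 min at room temperature with biotinylated H3(1-18)K9me3 peptide (50 nM) in PBS pH 7.4, 0.01% Tween-20, then compound added for 30 min. AlphaScreen streptavidin donor/nickel chelate acceptor beads (10 ug/mL final), 30 min dark, luminescence read.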
Numbers without * were called inactive; [ ] = remark or other dose. The call rests on the fitted dose curve; in most records, active means well fitted curve in the direction sought with a large enough effect; inconclusive means small, poorly fitted or top-dose-only effect, or another doubt; inactive means no such curve, though single readings can be large; an effect the other way counts as inactive or inconclusive. Potency means the concentration at half of the fitted maximal effect.

Cc1cc(C)c(NC(=O)Cn2c(=O)c3cccn3c3ccccc32)c(C)c1 was read as G9a inh -0.8%, BAZ2B block -23.7%, TDP1 inh -7.1%, JMJD2A Tudor -9.8%, Sfp inh -26.8% and HP1b chromo inh 29.5%.
CCOC(=O)COc1ccc(S(=O)(=O)NC2CC2)cc1 was read as G9a inh 9.4%, BAZ2B block 10.1%, TDP1 inh 4.2%, JMJD2A Tudor -6.9%, Sfp inh 9.5% and HP1b chromo inh 53.8%.
CN(Cc1ccc(Br)cc1)CC(O)COc1cccc(Br)c1 (configuration not stated) was read as G9a inh 22.4µM*, BAZ2B block 79.4µM*, TDP1 inh 6.3%, JMJD2A Tudor 5.01µM*, Sfp inh -16.2% and HP1b chromo inh inconclusive.
For O=C(COC(=O)C1CCN(c2ccc(C(F)(F)F)cn2)CC1)Nc1cccc(F)c1 the results were G9a inh inconclusive, BAZ2B block 6.3%, JMJD2A Tudor 6.5% and HP1b chromo inh 115.7%.
For O=S(=O)(Nc1ccc(N2CCCCC2)cc1)c1ccccc1F the results were G9a inh 39.8µM*, BAZ2B block 50.1µM*, TDP1 inh 5.1%, JMJD2A Tudor inconclusive, Sfp inh -0.4% and HP1b chromo inh inconclusive.
`COc1ccc(OC)c(C(c2c(O)nc(SC)[nH]c2=O)c2c(O)nc(SC)[nH]c2=O)c1` gave G9a inh 50.1µM*, BAZ2B block -2.3%, TDP1 inh 4.4%, JMJD2A Tudor -13.8%, Sfp inh inconclusive and HP1b chromo inh 23.2%.
Cc1cc(=O)[nH]c(NN=C2CCC(C(C)(C)C)CC2)n1 (configuration not stated) was read as G9a inh 31.6µM*, BAZ2B block 5.8%, TDP1 inh 0.0%, JMJD2A Tudor -15.9%, Sfp inh 50.1µM* and HP1b chromo inh 47.7%.
`c1cc2c(cnc3cscc32)s1` gave G9a inh 14.1µM*, BAZ2B block -37.2%, TDP1 inh inconclusive, JMJD2A Tudor -9.7%, Sfp inh -15.2% and HP1b chromo inh 40.8%.
COc1ccc(CCN2C(=O)CC(Nc3ccc(N4CCOCC4)cc3)C2=O)cc1OC (configuration not stated) was read as G9a inh 14.1µM*, BAZ2B block 44.7µM*, TDP1 inh 8.2%, JMJD2A Tudor inconclusive, Sfp inh -2.7% and HP1b chromo inh -9.6%.
CCC1Oc2ccc(C)cc2N(CC(=O)N2CCCC2)C1=O (configuration not stated) was read as BAZ2B block 2.3%, TDP1 inh 2.1%, JMJD2A Tudor -6.5%, Sfp inh 8.9% and HP1b chromo inh 16.4%.
Screening COc1ccc(OCc2cc(C(=O)N(C)CCC3CCOCC3)no2)c(Cl)c1 returned G9a inh 24.4%, BAZ2B block 0.0%, TDP1 inh 1.9%, JMJD2A Tudor inconclusive, Sfp inh 6.3% and HP1b chromo inh -0.1%.
For O=C(NNc1nc(=O)c2cccnc2s1)c1ccccc1O the results were G9a inh 50.1µM*, TDP1 inh 9.2%, JMJD2A Tudor 50.1µM*, Sfp inh 19.8% and HP1b chromo inh -5.4%.
For CCC(C)NCCOCCOc1ccc(Br)cc1 (configuration not stated) the results were G9a inh inconclusive, BAZ2B block 79.4µM*, TDP1 inh -5.3%, JMJD2A Tudor 11.2µM*, Sfp inh inconclusive and HP1b chromo inh inconclusive.
`N#Cc1ccc(NC(=O)c2cc(-c3cccc(Cl)c3)on2)cc1` gave G9a inh -31.5%[59 µM], BAZ2B block -27.1%, JMJD2A Tudor -16.7% and HP1b chromo inh -6.9%.
